Data taken from PubChem BioAssay (NCATS).
Records with an inconclusive call do not appear. Values without a mark were called inactive. The call rests on the fitted dose curve; in most records, active means well fitted cell-killing curve with a large enough effect; inconclusive means small, poorly fitted or top-dose-only effect, or effect the other way; inactive means flat fitted curve, though single readings scatter.

system: PA-1; assay: Primary qHTS to identify gynecologic anti-cancer compounds using libraries of approved drugs and bioactive compounds (AID 1345084); conditions: Gynecologic cancer cell panel viability, ATPlite luminescence, 48 h; series mostly up to 57.5 µM; activity change, negative = cytotoxicity: at the top concentration; further: nearly all actives have a fitted effect of over 55% in size
Method in brief: (§1)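 ATP-based viability (ATPlite), 1,000 cells/well, 16 h pre-incubation, 48 h compound at 37 C, 5% CO2, 15 min RT before read.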
On the % scale 0 is the no-effect control and ±100 the full control effect.

Structure (SMILES)	activity change, negative = cytotoxicity
CC(C)C[C@H](CO)Nc1nc(S[C@@H](C)c2ccccc2)nc2nc(N)sc12	1.57%
CCN(CC)C(=O)C(c1ccccc1)N1CCN(c2ccc(NC(=O)c3ccccc3-c3cccnc3)cc2F)CC1 (stereo not given)	1.47%
Cc1cn2cc(C(=O)N(C)CCO)cc(NC3CCOc4cccc(C)c43)c2n1 (stereo not given)	-0.385%
O=C(NC[C@H]1CN(c2ccc(N3CCOCC3=O)cc2)C(=O)O1)c1ccc(Cl)s1	-6.18%
Cc1cc2c(N3CCCC3)nc(N3CCCC3)nc2n1C	1.49%
CC(=O)c1ccc2c(c1)[C@H](NC(=O)c1ccc(F)c(Cl)c1)[C@H](O)C(C)(C)O2	7.73%
COc1cc2ncnc(Nc3ccc(F)c(Cl)c3)c2cc1O	-6.65%
O=C(Nc1ccccc1)N1CCC(Cc2cnc3ccccc3c2)CC1	5.82%
CCC(C)C(=O)OC1C(C)C2(O)C(C=C(CO)CC3(O)C(=O)C(C)=CC32)C2C(C)(C)C12OC(=O)C(C)C (stereo not given)	-37.4% [at 25.3 µM]
Cn1cc(C2=C(c3coc4ccccc34)C(=O)NC2=O)c2cc(Br)ccc21	18.3%
CC1=C(C(=O)Nc2cc(Cl)ccc2Cl)C(c2ccco2)C2=C(CCCC2=O)N1 (stereo not given)	-0.942%
CC(=O)OC1C(OC(=O)c2ccccc2)C2C(C)(C)CCC(OC(C)=O)C2(C)C23CCC(C)(C2)C(=O)CC13 (stereo not given)	6.34% [at 25.3 µM]
CC(CCC1(O)OC2CC3C4CC=C5C[C@@H](O[C@@H]6O[C@H](CO)[C@@H](O[C@@H]7O[C@@H](C)[C@H](O)[C@@H](O)[C@H]7O)[C@H](O)[C@H]6O[C@@H]6O[C@@H](C)[C@H](O)[C@@H](O)[C@H]6O)CC[C@]5(C)C4CC[C@]3(C)[C@@]2(O)[C@@H]1C)CO[C@@H]1O[C@H](CO)[C@@H](O)[C@H](O)[C@H]1O (stereo not given in full)	19.4% [at 11.6 µM]
CC(=O)[C@H]1CC[C@H]2[C@@H]3CC=C4C[C@@H](OS(=O)(=O)O)CC[C@]4(C)[C@H]3CC[C@]12C	2.55%
COc1cccc(N2CCN(C3=Nc4c(F)cccc4[C@H](CC(=O)O)N3c3cc(C(F)(F)F)ccc3OC)CC2)c1	2.11%
COc1ccc(-n2c(SCCCN3C(=O)c4cccc5cccc(c45)C3=O)nnc2-c2ccncc2)cc1	-0.21%
Cc1c(C2=CCN(C(=O)N(C)C(C)C)CC2)nnn1-c1cccnc1F	0.417%
COc1cc(C(C)C)c(Oc2cnc(N)nc2N)cc1I	7.93%
Cc1nc(C#Cc2ccnc(Cl)c2)c(C)n1-c1ccc(OC(F)(F)F)cc1	-10.6%
CC(O)C(C)n1ncn(-c2ccc(N3CCN(c4ccc(OCC5COC(Cn6cncn6)(c6ccc(Cl)cc6Cl)O5)cc4)CC3)cc2)c1=O (stereo not given)	1.3%

Structure (SMILES)	activity change, negative = cytotoxicity
O=C(NCCN1CCN(c2cccc3ccc(O)cc23)CC1)c1ccc(F)cc1	19.7%
O=S(=O)(c1ccc(Cl)cc1)N1CCN(c2ccnc3cc(Cl)ccc23)CC1	-1.99%
C=C(C(=O)OC)[C@@H]1CC=C2C=CC(=O)[C@H](C)[C@@]2(C)C1	-16.8%
Cc1ccc(-c2ncc[nH]2)cc1NC(=O)c1ccc(OCc2ccccn2)cc1	-9.42%
O=C(Nc1ccccc1C(=O)Nc1ccc(CCO)cc1)c1ccc([N+](=O)[O-])cc1	0.568%
COc1cc(C(=O)NC(=S)Nc2cccc(NC(=O)c3ccccc3)c2)cc(OC)c1OC	9.21%
C=C(C(=O)O)[C@@H]1CC=C(CCC(C)=O)[C@@H](C)CC1	-2.54%
CC1(C)CCCC2(C)C1C(=O)C=C(C(=O)O)C2(O)C(=O)O (stereo not given)	-23.3%
C=C1C(=O)OC2CC3(C)C(O)C(=O)C=C(C)C3CC12 (stereo not given)	-3.62%
O=C(O)c1ccc(S(=O)(=O)N(Cc2ccc(OC(F)(F)F)cc2)c2ncc(C(F)(F)F)cc2Cl)cc1	23.4%
CCC(CC)(NC(=O)C(C)C)C(=O)N[C@@H](CCCN=C(N)N)C(=O)NC1(C(=O)NC(c2ccc(F)cc2)c2ccc(F)cc2)CCCC1	-1.59%
C=C1CCC[C@]2(C)CC/C(=C(/CO)C(=O)OC)C[C@@H]12	12.7%
O=C(O)C1=CO[C@@H](O[C@@H]2O[C@H](CO)[C@@H](O)[C@H](O)[C@H]2O)[C@@H]2C(CO)=CC[C@H]12	33.5% [at 38.5 µM]
Cc1ccc(C2(C(=O)N3CCC(n4nc(-c5ccccc5)oc4=O)CC3)CC2)cc1	3.49%
COC1C(OC(=O)/C=C/C=C/C=C/C=C/C(=O)O)CCC2(CO2)C1C1(C)OC1CC=C(C)C (stereo not given)	-1.01% [at 25.3 µM]
CC(C)c1cc(-c2ccc(F)c3ccccc23)nc(N)n1	13.1%
COc1ccc(C#Cc2ccc(C(=O)N3CCC[C@@H](CO)C3)cc2)cc1	-5.27%
COc1ccc(OC)c(-c2ccc(NC(=O)c3ccncc3F)cc2)c1	3.14%
O=c1cc(NCCCN[C@@H]2CCOc3c(Br)cc(Br)cc32)[nH]c2ccsc12	-25.5%
O=C1COC2(CCN(S(=O)(=O)c3ccc(-c4ccc5cccnc5c4)cc3)CC2)CN1C1CC1	1.66%

system: SKOV3; assay: as above; conditions: Gynecologic cancer cell panel viability, ATPlite luminescence, 48 h; series mostly up to 57.5 µM; activity change, negative = cytotoxicity: at the top concentration
Method in brief: as §1

Structure (SMILES)	activity change, negative = cytotoxicity
CC(C)C[C@H](CO)Nc1nc(S[C@@H](C)c2ccccc2)nc2nc(N)sc12	23.5%
CCN(CC)C(=O)C(c1ccccc1)N1CCN(c2ccc(NC(=O)c3ccccc3-c3cccnc3)cc2F)CC1 (stereo not given)	-1.9%
Cc1cn2cc(C(=O)N(C)CCO)cc(NC3CCOc4cccc(C)c43)c2n1 (stereo not given)	0.278%
O=C(NC[C@H]1CN(c2ccc(N3CCOCC3=O)cc2)C(=O)O1)c1ccc(Cl)s1	6.08%
Cc1cc2c(N3CCCC3)nc(N3CCCC3)nc2n1C	5.22%
CC(=O)c1ccc2c(c1)[C@H](NC(=O)c1ccc(F)c(Cl)c1)[C@H](O)C(C)(C)O2	1.32%
COc1cc2ncnc(Nc3ccc(F)c(Cl)c3)c2cc1O	6.16%
O=C(Nc1ccccc1)N1CCC(Cc2cnc3ccccc3c2)CC1	0%
CCC(C)C(=O)OC1C(C)C2(O)C(C=C(CO)CC3(O)C(=O)C(C)=CC32)C2C(C)(C)C12OC(=O)C(C)C (stereo not given)	-12.8% [at 25.3 µM]
Cn1cc(C2=C(c3coc4ccccc34)C(=O)NC2=O)c2cc(Br)ccc21	26.8%
CC1=C(C(=O)Nc2cc(Cl)ccc2Cl)C(c2ccco2)C2=C(CCCC2=O)N1 (stereo not given)	-0.826%
CC(=O)OC1C(OC(=O)c2ccccc2)C2C(C)(C)CCC(OC(C)=O)C2(C)C23CCC(C)(C2)C(=O)CC13 (stereo not given)	-2.43% [at 25.3 µM]
CC(CCC1(O)OC2CC3C4CC=C5C[C@@H](O[C@@H]6O[C@H](CO)[C@@H](O[C@@H]7O[C@@H](C)[C@H](O)[C@@H](O)[C@H]7O)[C@H](O)[C@H]6O[C@@H]6O[C@@H](C)[C@H](O)[C@@H](O)[C@H]6O)CC[C@]5(C)C4CC[C@]3(C)[C@@]2(O)[C@@H]1C)CO[C@@H]1O[C@H](CO)[C@@H](O)[C@H](O)[C@H]1O (stereo not given in full)	2.43% [at 11.6 µM]
CC(=O)[C@H]1CC[C@H]2[C@@H]3CC=C4C[C@@H](OS(=O)(=O)O)CC[C@]4(C)[C@H]3CC[C@]12C	16.6%
COc1cccc(N2CCN(C3=Nc4c(F)cccc4[C@H](CC(=O)O)N3c3cc(C(F)(F)F)ccc3OC)CC2)c1	24.8%
COc1ccc(-n2c(SCCCN3C(=O)c4cccc5cccc(c45)C3=O)nnc2-c2ccncc2)cc1	-4.45%
Cc1c(C2=CCN(C(=O)N(C)C(C)C)CC2)nnn1-c1cccnc1F	11.1%
COc1cc(C(C)C)c(Oc2cnc(N)nc2N)cc1I	-1.19%
Cc1nc(C#Cc2ccnc(Cl)c2)c(C)n1-c1ccc(OC(F)(F)F)cc1	-9.56%
CC(O)C(C)n1ncn(-c2ccc(N3CCN(c4ccc(OCC5COC(Cn6cncn6)(c6ccc(Cl)cc6Cl)O5)cc4)CC3)cc2)c1=O (stereo not given)	7.82%

Structure (SMILES)	activity change, negative = cytotoxicity
O=C(NCCN1CCN(c2cccc3ccc(O)cc23)CC1)c1ccc(F)cc1	-18.7%
O=S(=O)(c1ccc(Cl)cc1)N1CCN(c2ccnc3cc(Cl)ccc23)CC1	8.11%
C=C(C(=O)OC)[C@@H]1CC=C2C=CC(=O)[C@H](C)[C@@]2(C)C1	2.77%
Cc1ccc(-c2ncc[nH]2)cc1NC(=O)c1ccc(OCc2ccccn2)cc1	-3.53%
O=C(Nc1ccccc1C(=O)Nc1ccc(CCO)cc1)c1ccc([N+](=O)[O-])cc1	-13.3%
COc1cc(C(=O)NC(=S)Nc2cccc(NC(=O)c3ccccc3)c2)cc(OC)c1OC	-15.6%
C=C(C(=O)O)[C@@H]1CC=C(CCC(C)=O)[C@@H](C)CC1	2.87%
CC1(C)CCCC2(C)C1C(=O)C=C(C(=O)O)C2(O)C(=O)O (stereo not given)	-34.9%
C=C1C(=O)OC2CC3(C)C(O)C(=O)C=C(C)C3CC12 (stereo not given)	-25.2%
O=C(O)c1ccc(S(=O)(=O)N(Cc2ccc(OC(F)(F)F)cc2)c2ncc(C(F)(F)F)cc2Cl)cc1	11.1%
CCC(CC)(NC(=O)C(C)C)C(=O)N[C@@H](CCCN=C(N)N)C(=O)NC1(C(=O)NC(c2ccc(F)cc2)c2ccc(F)cc2)CCCC1	0.0653%
C=C1CCC[C@]2(C)CC/C(=C(/CO)C(=O)OC)C[C@@H]12	7.04%
O=C(O)C1=CO[C@@H](O[C@@H]2O[C@H](CO)[C@@H](O)[C@H](O)[C@H]2O)[C@@H]2C(CO)=CC[C@H]12	8.8% [at 38.5 µM]
Cc1ccc(C2(C(=O)N3CCC(n4nc(-c5ccccc5)oc4=O)CC3)CC2)cc1	1.38%
COC1C(OC(=O)/C=C/C=C/C=C/C=C/C(=O)O)CCC2(CO2)C1C1(C)OC1CC=C(C)C (stereo not given)	-1.97% [at 25.3 µM]
CC(C)c1cc(-c2ccc(F)c3ccccc23)nc(N)n1	11.7%
COc1ccc(C#Cc2ccc(C(=O)N3CCC[C@@H](CO)C3)cc2)cc1	-12.2%
COc1ccc(OC)c(-c2ccc(NC(=O)c3ccncc3F)cc2)c1	-12.4%
O=c1cc(NCCCN[C@@H]2CCOc3c(Br)cc(Br)cc32)[nH]c2ccsc12	-24.7%
O=C1COC2(CCN(S(=O)(=O)c3ccc(-c4ccc5cccnc5c4)cc3)CC2)CN1C1CC1	8.21%
